# POLI inh = DNA polymerase iota (human) inhibition. Q9UNA4. Pol iota fluorescent replication assay, 10 min. Potency, µM (series often up to 115 µM), actives largely listed as inhibitors. 1% of 390,000 active
#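 Fluorescent replication assay read twice, at 0 min and 10 min after adding 50 nM (final) substrate. Enzyme (10 nM) and compounds were first incubated 15 min at room temperature; enzyme-free buffer wells were negative controls.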
# Pol eta inh = blocks human DNA polymerase eta activity | Q9Y253 | recombinant Pol eta, fluorescent DNA replication assay | Potency, µM (highest dose often 114 µM), actives largely listed as inhibitors | 1.2% of 390,000 active | AID 588591
# Target sequence (Q9Y253 whole entry, looked up): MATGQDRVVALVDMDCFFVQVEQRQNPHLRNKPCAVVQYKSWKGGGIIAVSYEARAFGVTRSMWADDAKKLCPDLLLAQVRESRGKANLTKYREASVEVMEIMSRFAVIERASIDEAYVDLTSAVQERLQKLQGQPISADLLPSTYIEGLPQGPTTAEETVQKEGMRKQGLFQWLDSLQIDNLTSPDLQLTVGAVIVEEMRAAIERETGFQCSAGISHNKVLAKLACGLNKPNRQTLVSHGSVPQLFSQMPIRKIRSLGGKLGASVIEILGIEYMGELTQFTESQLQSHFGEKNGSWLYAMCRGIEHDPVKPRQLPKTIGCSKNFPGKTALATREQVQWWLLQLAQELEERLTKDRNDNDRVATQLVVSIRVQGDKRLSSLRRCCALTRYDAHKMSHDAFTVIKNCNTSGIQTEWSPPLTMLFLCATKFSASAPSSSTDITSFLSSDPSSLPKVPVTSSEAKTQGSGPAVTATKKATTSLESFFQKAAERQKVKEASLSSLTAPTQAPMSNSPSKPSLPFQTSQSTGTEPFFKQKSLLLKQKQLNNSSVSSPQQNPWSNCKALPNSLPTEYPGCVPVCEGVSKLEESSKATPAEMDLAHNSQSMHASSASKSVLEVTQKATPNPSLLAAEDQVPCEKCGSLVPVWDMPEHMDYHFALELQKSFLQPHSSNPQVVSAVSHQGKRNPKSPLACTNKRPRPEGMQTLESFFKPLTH
#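 Fluorescent replication assay: 50 nM final substrate added after a 15 min room-temperature compound preincubation with 10 nM enzyme. Signal taken at 0 min and again at 10 min.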
# Pol kappa inh = DNA polymerase kappa (human) inhibition | Q9UBT6 | Potency, µM (doses to about 107 µM), usual class: inhibitors | purified Pol kappa, fluorescent DNA synthesis assay, 10 min | 0.53% of 400,000 active | AID 588579
#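 Activity was followed as the change in fluorescence between reads at 0 and 10 min after starting the reaction with 50 nM substrate. Beforehand, 10 nM polymerase had been preincubated with compound for 15 min at room temperature.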
# PI5P4K alpha inh = inhibitors of human PI5P4K alpha; AID 652105; 1.2% of 330,000 active; PI5P4Kalpha enzyme, ADP-Glo luminescence, 60 min; active compounds read low; P48426; max response, %; active = max response of -50% or lower; inconclusive = between -30% and -50%; inactive = -30% or higher; also: value at the top dose of about 77 µM
#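 Human PI5P4Kalpha with substrate in 0.038 M HEPES pH 7.4, 0.28 mM EGTA, 0.1% CHAPS, 5% DMSO; reaction started with 5 microM ATP (final), 60 min at room temperature. ADP formed read by ADP-Glo luminescence.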
# POLB inh = inhibitors of human DNA polymerase beta; Pol beta primer extension/strand displacement, fluorescence kinetic; Potency, µM (titrated, usually from 114 µM), usual class: inhibitors; 1.3% of 340,000 active
#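 Values derive from four-parameter Hill fits of normalized kinetic data: reads at 0 and 10 min following addition of 50 nM substrate to 10 nM Pol beta preincubated 15 min with compound.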
# PI4K2A inh = inhibitors of human PI4K2A | Q9BTU6 | purified PI4K2A, ADP-Glo luminescence, 1 h; active compounds read low | activity change, negative = inhibition, % at 76.9 µM | 0.13% of 420,000 active | AID 1346378; in the data active = activity change below about -50%; inconclusive = mostly about -30% to -49%
#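 Compounds are screened against recombinant PI4K2A using PI as substrate and ATP, the latter dispensed at 300 microM. Reactions run one hour at ambient temperature before ADP-Glo detection; full inhibition defined by wells lacking enzyme.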
# Hits are given with their value; n = inactive; u = inconclusive; x = no result shown; ! = not confirmed by another sample; [ ] = remark or other dose. This is a sample that favours compounds with a hit; in the whole collection about 2.8% have one here. Unless noted, calls follow the shape of the dose curve; as a rule, active = well fitted inhibition curve with a large enough effect; inconclusive = small, poorly fitted or top-dose-only effect, or another doubt; inactive = no such curve, though single readings can be large or run the other way.
SMILES,POLI inh,Pol eta inh,Pol kappa inh,PI5P4K alpha inh,POLB inh,PI4K2A inh
Cc1cc(C)c2nc(-c3ccccn3)cc(C(=O)Nc3ccc(S(=O)(=O)Nc4cc(C)on4)cc3)c2c1,u,28µM,u,x,50µM,n
CCOc1ccc2[nH]c(=O)c(CN(Cc3nnnn3Cc3ccco3)C3CCCCC3)cc2c1,n,n,n,n,20µM,n
CC1Cc2ccccc2N1C(=O)COC(=O)c1ccc(N(C)C)cc1 (stereo not drawn),12.6µM,7.94µM,50.1µM,n,x,n
Cc1ccccc1CS(=O)(=O)CCC(=O)NCCCN1CCN(c2ccccc2F)CC1,n,n,n,n,n,n
COC(=O)CCCc1nc2ccccc2s1,n,n,n,n,n,n
O=C(CNC(=O)c1ccccc1F)N/N=C/c1cc(Br)ccc1OC(=O)/C=C/c1ccco1,u,n,u,n,u,n
COc1cc(N/N=C/c2ccc(N(C)C)cc2)ncn1,n,n,n,n,n,-52.9
O=C(Nc1ccc(Cl)cc1)c1ccc2c(c1)S(=O)(=O)c1ccccc1C2=O,n,n,n,n,x,n
COc1ccc(-c2cc3ncc(C)n3c(Nc3ncccc3C(N)=O)n2)cc1OC,x,x,n,x,x,u
O=C1c2c(O)cc(O)cc2OC(c2ccc(O)c(O)c2)C1O (stereo not drawn),4µM,5.6µM,6µM,x,1.9µM,n
O=C(CCCN1C(=O)/C(=C\c2ccccc2)SC1=S)Nc1ccc(O)cc1C(=O)O,n,n,n,n,n,n
CC(=O)N(c1ccc(Cl)cc1)c1cn(C(C)=O)c2ccccc12,n,n,n,n,n,n
O=C(Cn1cc(COc2ccccc2[N+](=O)[O-])nn1)c1ccc(O)cc1,n,n,n,n,x,n
CC(C)(C)n1ncc2c(=O)n(Cc3cccc(-c4ccccc4)c3)cnc21,n,x,n,x,x,x
Cn1c(=S)[nH]c2cc(C(=O)N3CCN(C(=O)c4ccccc4)CC3)ccc2c1=O,n,x,n,x,x,x
CCCCCC#CCC#CCC#CCC#CCCCC(=O)O,x,x,10µM!,x,1.1µM,x
COCCN(C(=O)c1cc2c(s1)CCCCC2)c1c(N)n(CC(C)C)c(=O)[nH]c1=O,n,n,n,n,x,n
CCC(C)NC(=O)c1ccc2nc(-c3cccs3)c(-c3cccs3)nc2c1 (stereo not drawn),u,x,n,x,x,x
O=C(CNC(=O)c1ccc(F)cc1)N/N=C/c1cc(Br)ccc1OC(=O)/C=C/c1ccco1,u,56µM,n,n,u,n
CCOC(=O)C1=C(C)N(CCCC(=O)O)C(=O)NC1c1cccs1 (stereo not drawn),u,n,n,-66,x,n
COc1cc(/C=C2/C(=O)N(c3cccc(Br)c3)N=C2C)cc(OC)c1O,u,n,n,n,n,-54.0
CCN1CCN(Cc2ccc(NC(=O)c3cc(NC(=O)c4cncc(-c5cccs5)c4)cc(OC)c3)cc2C(F)(F)F)CC1,u,n,n,-67.2!,n,n
CC1CCc2c(sc(NC(=O)c3cccn3C)c2C(N)=O)C1 (stereo not drawn),u,32µM,n,u,x,n
C#CCN1C(=O)S/C(=C/C=C/c2ccc(N(C)C)cc2)C1=O,79.4µM,n,n,n,n,n
O=C(O)CN1C(=O)/C(=C\c2cccc(OCc3ccccc3F)c2)SC1=S,u,u,n,n,n,n
SMILES,POLI inh,Pol eta inh,Pol kappa inh,PI5P4K alpha inh,POLB inh,PI4K2A inh
O=C(CSC1=NCCS1)Nc1nc2c(s1)CCCC2,n,n,n,u,56.2µM,n
O=[N+]([O-])c1ccc(O)c(/C=N/n2c(-c3ccccc3)n[nH]c2=S)c1,n,n,n,n,n,n
CC1=NN(c2ccc(Cl)c(C(=O)O)c2)C(=O)C1,1.12µM,22.4µM,n,n,u,n
C=C1c2c(Cl)ccc(O)c2C(O)=C2C(=O)[C@]3(O)C(O)=C(C(N)=O)C(=O)C(N(C)C)C3C(O)C12 (stereo partly drawn),x,x,1.58µM,x,x,x
CC(NC(=O)COc1ccc([N+](=O)[O-])cc1)c1ccccc1 (stereo not drawn),n,n,n,n,n,n
CC[C@H](C)[C@H](NC(=O)[C@H](Cc1ccc(O)cc1)NC(=O)[C@H](CCCNC(=N)N)NC(=O)[C@H](CCCNC(=N)N)NC(=O)[C@H](CC(C)C)NC(=O)[C@H](CC(=O)O)NC(=O)[C@H](C)NC(=O)[C@H](C)NC(=O)[C@H](Cc1ccc(O)cc1)NC(=O)[C@H](CCC(N)=O)NC(=O)[C@H](C)NC(=O)[C@H](CCSC)NC(=O)[C@H](CCC(N)=O)NC(=O)[C@H](CCC(=O)O)NC(=O)[C@@H]1CCCN1C(=O)[C@@H](NC(=O)[C@H](C)NC(=O)[C@H](CC(N)=O)NC(=O)[C@H](CC(=O)O)NC(=O)CNC(=O)[C@@H]1CCCN1C(=O)[C@H](Cc1ccc(O)cc1)NC(=O)[C@@H](NC(=O)[C@@H]1CCCN1C(=O)[C@H](CCC(=O)O)NC(=O)[C@H](CC(C)C)NC(=O)[C@@H]1CCCN1C(=O)[C@H](C)N)C(C)C)[C@@H](C)O)C(=O)N[C@@H](CC(N)=O)C(=O)N[C@@H](CCSC)C(=O)N[C@@H](CC(C)C)C(=O)N[C@H](C(=O)N[C@@H](CCCNC(=N)N)C(=O)N1CCC[C@H]1C(=O)N[C@@H](CCCNC(=N)N)C(=O)N[C@@H](Cc1ccc(O)cc1)C(N)=O)[C@@H](C)O,x,x,n,x,x,x
CC(C)S(=O)(=O)C1=NSC2=NC(=O)/C(=C\c3ccc(-c4ccccc4)o3)C(=N)N21,n,17.8µM,u,-101.9,79.4µM,n
CO/N=C(\C(=O)O)c1csc(NC(=O)CCl)n1,x,x,x,x,x,n
O=C1/C(=C\c2ccc(O)c(O)c2)Oc2c1ccc(O[C@@H]1O[C@H](CO)[C@@H](O)[C@H](O)[C@H]1O)c2O,22µM,x,32µM,x,x,x
COC(=O)c1ccccc1CSc1nsc(/C=C/N(C)C)c1C#N,n,u,n,-56.9,n,n
O=C(CSc1nc(=O)n2cc(Cl)ccc2n1)Nc1cccc2ccccc12,u,u,n,u,x,n
O=C(/C=C/c1ccco1)Nc1ccccc1N1CCCC1,n,n,n,n,n,n
O=C(CSc1ccccc1C(=O)O)NCc1ccco1,n,n,n,n,n,n
COc1ccccc1OCCSc1nc(-c2ccc(C(C)(C)C)cc2)nc2cc(=O)[nH]n12,n,u,n,x,n,n
CCOc1cccc(C2C=C(c3ccc4c(c3)OCO4)NC(c3ccc(Cl)cc3)N2)c1O (stereo not drawn),n,x,n,x,x,x
CCOc1cc(/C=C2/C(=O)N(c3ccccc3)N=C2C)ccc1OC(=O)c1cccs1,0.355µM,n,n,x,n,-52.3
Cc1ccc(N=Nc2c(N)nn3c(C)cc(C)nc23)cc1,n,n,n,n,n,n
CCOc1ccccc1N1CCN(c2nc(N)c(C#N)c(CC#N)c2C#N)CC1,n,u,n,-67,n,n
Cc1ccc(-c2nc3ccccc3nc2-c2ccccc2)cc1,n,n,n,n,n,n
COc1ccc(F)c(Cn2cnc3c(cnn3C(C)(C)C)c2=O)c1Cl,n,x,n,x,x,x
COc1ccccc1NC(=O)c1ncn(-c2ccccc2)n1,89.1µM,x,n,x,n,n
CC(C)(C)c1ccc(-c2nc(SCCOc3ccc(Cl)cc3)n3[nH]c(=O)cc3n2)cc1,n,50µM,n,x,u,n
Cc1cccc(NC(=O)CSc2nnc(-c3ccco3)c(-c3ccco3)n2)c1C,2µM,12.6µM,31.6µM,-77.4,22.4µM,n
CCCCCC(O)c1ccc([C@H]2CCC(=O)[C@@H]2CCCCCCC(=O)O)cc1 (stereo partly drawn),x,x,n,x,x,x
Cc1ccccc1NC(=O)CSc1nnc(-c2ccco2)n1N,n,n,n,n,x,n
SMILES,POLI inh,Pol eta inh,Pol kappa inh,PI5P4K alpha inh,POLB inh,PI4K2A inh
CC(C)=CCc1c(O)cc(O)c2c1O[C@H](c1ccccc1)CC2=O,x,x,n[19.4 µM],x,x,x
CC(=O)c1cccc(N=Cc2c(O)ccc3ccccc23)c1,u,n,n,n,n,n
Cc1ccc2nc(C)cc(N/N=C/c3cccc(O)c3)c2c1,n,n,n,n,n,n
CC[n+]1c(/C=C/c2ccc(N(C)C)cc2)ccc2ccccc21,n,u,n,n,28µM,u
COC/C=C/C1=CC2=CC(=O)C(C)(OC(=O)c3ccco3)C(=O)C2=CO1 (stereo not drawn),x,x,x,x,28µM,x
N#CCC(=O)Nc1ccc(C(=O)OCC(=O)Nc2ccc3ccccc3c2)cc1,n,u,n,-51.3,x,n
O=C(O)c1ccc(N2CCc3ccccc32)c([N+](=O)[O-])c1,n,n,n,-79,n,n
CN(C)CCCCCCNc1cc(N2CCN(C)CC2)ncn1,n,x,n,x,x,x
CC(=O)c1ccc(S(=O)(=O)N2CCCC2)cc1,n,n,n,x,n,n
